According to PubChem BioAssay:
The source made the active and inactive calls. Unless noted, the rule behind the calls is not given here.

Legend:
[1] = resazurin metabolic signal in HepG2 cells – cell-based, resazurin fluorescence, 24 h, PK04 Diversity Set, profiling panel (AID 1172); details: HepG2 viability, higher = more signal
[2] = budding yeast growth changes without added modifier – OD600, strain BY4716, 24 h, basal condition, primary screen (AID 1173); details: S. cerevisiae BY4716 growth, OD600, 24 h; higher = more signal, called active from +8 up or from −8 down
[3] = viability profiling in MM1S myeloma cells – cell-based, resazurin fluorescence, basal, 24 h, PK04 Diversity Set, profiling panel (AID 1174); details: higher = more signal, called active from +8 up or from −8 down;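 note: MM1S multiple myeloma cell line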
[4] = target: Dihydroorotate dehydrogenase (quinone), mitochondrial (Plasmodium falciparum (isolate 3D7)) (UniProt Q08210); test: inhibition of P. falciparum DHODH – biochemical, C-terminal His tag, absorbance 600 nm, primary screen (AID 1175); details: PfDHODH enzyme, DCIP absorbance 600 nm; higher = more signal, called active from +8 up or from −8 down;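 note: recombinant parasite enzyme with a five histidine tag at its C terminus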
[5] = inhibition of PAO1 biofilm formation – strain PAO1, LB-PBS medium, absorbance 600 nm, primary screen (AID 1176); details: P. aeruginosa PAO1 growth/biofilm, A600, 12 h; higher = more signal
[6] = growth modulation of vineyard yeast isolate – strain RM11-1a, OD600, basal, 24 h, primary screen (AID 1177);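 note: cultures grown under basal conditions with no added stressor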; details: S. cerevisiae RM11-1a growth, OD600, 24 h; higher = more signal, called active from +8 up or from −8 down
[7] = growth of efflux-deficient E. coli DRC39 – strain DRC39, OD650, 24 h, E. coli filamentation inducers, primary screen (AID 1178);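 note: growth measured as culture turbidity by optical density at 650 nm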; details: E. coli DRC39 acrAB, higher = more signal, called active from +8 up or from −8 down
[8] = growth of efflux-deficient E. coli DRC39 – strain DRC39, OD650, 48 h, E. coli filamentation inducers, primary screen (AID 1179);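 note: screen aims at cell division blockers that make cells filament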; details: E. coli DRC39 delta-acrAB growth, higher = more signal, called active from +8 up or from −8 down
[9] = viability profiling in RPMI8226 myeloma cells – cell-based, resazurin fluorescence, basal, 24 h, PK04 Diversity Set, profiling panel (AID 1180); details: higher = more signal;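 note: RPMI8826 multiple myeloma cell line at 5000 cells per well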
[10] = target: E3 ubiquitin-protein ligase XIAP (Homo sapiens) (UniProt P98170); test: small molecules binding XIAP protein – biophysical, small-molecule microarray, fluorescence 635 nm, primary screen (AID 1181); details: higher = more signal;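 note: score merges 667 nm emission and signal to noise over triplicate slides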
[11] = system: XIP peptide (Xip251-270) binding; test: XIP fragment 251-270 binding compounds – biochemical, small-molecule microarray, fluorescence 635/667 nm, 0.1 µg/mL protein, primary screen (AID 1182); details: fluorescent protein binding, 635 nm, higher = more signal, called active from +8 up or from −8 down
XIP peptide (Xip251-270) = test: compounds binding XIP fragment 251-270 – biochemical, small-molecule microarray, fluorescence 635/667 nm, 0.5 µg/mL protein, primary screen (AID 1183); details: fluorescence 635 nm, higher = more signal
[12] = blood-stage malaria parasite viability loss – strain 3D7, DAPI fluorescence, 100 nL, primary screen (AID 1184);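 note: parasites grown inside human red blood cells in medium with human serum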; details: P. falciparum 3D7 growth, 3 d, higher = more signal
[13] = target: Homeobox protein Hox-A13 (Mus musculus) (UniProt Q62424); test: disruptors of Hoxa13 oligonucleotide interaction – biochemical, fluorescence polarization, labeled oligonucleotide, primary screen (AID 1185); details: Hoxa13:DNA binding, 15 min, higher = more signal, called active from +8 up or from −8 down
[14] = blockers of DNA damage checkpoint Chk1 activation – imaging, HeLa, hydroxyurea, phospho-Chk1 antibody, percent positive cells, primary screen (AID 1186); details: hydroxyurea-induced phospho-Chk1 immunofluorescence imaging, higher = more signal
[15] = blockers of DNA damage checkpoint Chk1 activation – imaging, HeLa, hydroxyurea, phospho-Chk1 nuclear intensity, primary screen (AID 1187); details: hydroxyurea-induced phospho-Chk1 immunofluorescence imaging, higher = more signal

Dihydroorotate dehydrogenase (quinone), mitochondrial (Plasmodium falciparum (isolate 3D7)), sequence (Q08210 whole entry, looked up): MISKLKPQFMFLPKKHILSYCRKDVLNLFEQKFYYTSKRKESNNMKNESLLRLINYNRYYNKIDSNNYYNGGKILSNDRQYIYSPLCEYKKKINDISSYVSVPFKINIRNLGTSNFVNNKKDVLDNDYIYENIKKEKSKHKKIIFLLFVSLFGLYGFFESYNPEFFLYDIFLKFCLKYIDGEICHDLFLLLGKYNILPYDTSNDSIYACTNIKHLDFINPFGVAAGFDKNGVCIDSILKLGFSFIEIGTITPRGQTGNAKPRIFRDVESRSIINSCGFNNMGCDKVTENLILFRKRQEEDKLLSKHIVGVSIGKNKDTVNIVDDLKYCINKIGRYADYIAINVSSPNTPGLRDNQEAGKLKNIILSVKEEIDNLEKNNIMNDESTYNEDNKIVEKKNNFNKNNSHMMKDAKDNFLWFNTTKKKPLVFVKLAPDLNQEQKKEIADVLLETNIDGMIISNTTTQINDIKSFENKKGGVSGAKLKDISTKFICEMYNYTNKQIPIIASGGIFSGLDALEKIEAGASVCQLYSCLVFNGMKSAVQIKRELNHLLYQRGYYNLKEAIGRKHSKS
E3 ubiquitin-protein ligase XIAP (Homo sapiens), sequence (P98170 whole entry, looked up, the tested form may be a part): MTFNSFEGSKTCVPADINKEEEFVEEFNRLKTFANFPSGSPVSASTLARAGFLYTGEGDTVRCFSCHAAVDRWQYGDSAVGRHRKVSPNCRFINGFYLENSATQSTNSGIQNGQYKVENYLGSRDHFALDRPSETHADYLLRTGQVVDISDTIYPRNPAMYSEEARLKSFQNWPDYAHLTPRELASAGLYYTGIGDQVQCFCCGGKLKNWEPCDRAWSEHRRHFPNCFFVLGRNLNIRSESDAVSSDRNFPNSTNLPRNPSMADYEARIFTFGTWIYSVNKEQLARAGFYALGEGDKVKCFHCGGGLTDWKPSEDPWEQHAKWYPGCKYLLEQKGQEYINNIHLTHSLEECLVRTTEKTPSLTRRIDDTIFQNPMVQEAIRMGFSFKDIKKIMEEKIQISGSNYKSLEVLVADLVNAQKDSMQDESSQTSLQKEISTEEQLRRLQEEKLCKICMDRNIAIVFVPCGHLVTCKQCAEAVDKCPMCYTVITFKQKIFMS
Homeobox protein Hox-A13 (Mus musculus), sequence (Q62424 whole entry, looked up): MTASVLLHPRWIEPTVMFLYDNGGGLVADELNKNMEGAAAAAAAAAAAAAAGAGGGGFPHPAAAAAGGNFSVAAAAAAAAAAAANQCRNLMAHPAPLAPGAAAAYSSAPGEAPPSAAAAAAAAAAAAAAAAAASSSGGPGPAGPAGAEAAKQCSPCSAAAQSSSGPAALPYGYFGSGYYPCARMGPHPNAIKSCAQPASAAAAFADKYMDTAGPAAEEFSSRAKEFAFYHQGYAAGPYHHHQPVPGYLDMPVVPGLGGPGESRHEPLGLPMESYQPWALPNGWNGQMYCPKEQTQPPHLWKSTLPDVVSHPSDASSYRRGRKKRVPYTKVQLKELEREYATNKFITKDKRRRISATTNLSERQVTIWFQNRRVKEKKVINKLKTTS

| SMILES | z-score [1] | z-score [2] | z-score [3] | composite z-score [4] | z-score [5] | z-score [6] | z-score [7] | z-score [8] | z-score [9] | composite z-score [10] | composite z-score [11] | composite z-score (XIP peptide (Xip251-270)) | z-score [12] | z-score [13] | z-score [14] | z-score [15] |
| --- | --- | --- | --- | --- | --- | --- | --- | --- | --- | --- | --- | --- | --- | --- | --- | --- |
| C=CCNC(=O)[C@H]1[C@@H]2C(=O)O[C@@H](c3ccccc3)[C@@H](c3ccccc3)N2[C@@H](c2ccc(O)cc2)[C@]12C(=O)Nc1ccc(C#CC3=CCCCC3)cc12 | -0.118 | -0.147 (inactive) | -2.44 (inactive) | 0.018 (inactive) | 1.41 (inactive) | 1.87 (inactive) | 0.322 (inactive) | 0.628 (inactive) | -5.43 | -0.124 | 0.542 (inactive) | 0.785 | -0.51 | 0.771 (inactive) | -0.354 (inactive) | -0.217 (inactive) |
| CCCCC(=C=CC[C@@H](O)c1ccc(OCCO)cc1)C[C@@H](O)c1ccccn1 | -0.517 | -1.12 (inactive) | -0.769 (inactive) | -8.71 (active) | 0.932 (inactive) | 0.43 (inactive) | 0.753 (inactive) | 0.239 (inactive) | -0.541 | 0.133 | 0.0856 (inactive) | -0.24 | -0.979 | -5.87 (inactive) | 0.784 (inactive) | 0.744 (inactive) |
| COc1ccc([Si](C)(C)[C@H]2[C@H](CC(=O)N3Cc4ccccc4C[C@H]3CO)O[C@@]3(C(=O)N(Cc4cccc(N5C(=O)c6cccc7cccc5c67)c4)c4ccccc43)[C@@H]2C)cc1 | -0.539 | -0.563 (inactive) | -2.76 (inactive) | -1.88 (inactive) | 1.49 (inactive) | 1.95 (inactive) | 0.643 (inactive) | 0.209 (inactive) | -2 | 0.0153 | 0.14 (inactive) | 0.802 | -2.45 | -2.56 (inactive) | -0.887 (inactive) | -0.153 (inactive) |
| COCCOC(=O)N1C(=O)[C@@]2(c3cc(C#Cc4ccc(OC)cc4)ccc31)[C@H](c1ccc(OCCO)cc1)N1[C@H](c3ccccc3)[C@H](c3ccccc3)OC(=O)[C@H]1[C@@H]2C(=O)N1CCCCCCC1 | -0.266 | 0.376 (inactive) | 0.699 (inactive) | -1.31 (inactive) | 2.17 (inactive) | 0.277 (inactive) | 0.0117 (inactive) | 1.19 (inactive) | 0.746 | 0.0162 | 0.92 (inactive) | 0.768 | -2.09 | -15.8 (active) | -0.318 (inactive) | -0.217 (inactive) |
| O=C(NCC(F)(F)F)[C@@H]1c2ccccc2C(=O)N(CC23CC4CC(CC(C4)C2)C3)[C@H]1c1ccc(CO)cc1 | 0.26 | -2.11 (inactive) | -1.04 (inactive) | -2.32 (inactive) | 1.43 (inactive) | -2.97 (inactive) | 1.05 (inactive) | 0.823 (inactive) | 0.582 | 0.341 | 0.35 (inactive) | 0.586 | -2.24 | -4.02 (inactive) | -0.254 (inactive) | -0.371 (inactive) |
| CCOC(=O)C[C@H]1[C@H](OC(=O)Cc2ccc3c(c2)OCO3)[C@@H](NC(=O)c2ccccc2)c2cc(OCCCO)ccc2N1C(=O)Cc1ccc(OC)cc1 | -0.0111 | -0.644 (inactive) | -0.234 (inactive) | -1.37 (inactive) | 0.407 (inactive) | -1.86 (inactive) | 1.68 (inactive) | 2.05 (inactive) | 0.636 | -0.162 | 0.659 (inactive) | 0.288 | -1.35 | -3 (inactive) | -1.29 (inactive) | -1.25 (inactive) |
